From PubChem BioAssay (Tox21)
Records with an inconclusive call do not appear. Values without a mark were called inactive. Activity calls are given as the source filed them. Calls follow the shape of the dose curve; as a rule, active = well fitted curve in the direction sought with a large enough effect in the repeat runs; inconclusive = weak or mixed curves; inactive = no such curve, though single readings can be large; an effect the other way counts as inactive or inconclusive.

target: Cytochrome P450 1A2 (Homo sapiens) (UniProt P05177); test: Cytochrome P450 Family 1 Subfamily A Member 2 (CYP1A2) small molecule antagonists: luciferase reporter qHTS assay (AID 1671199); conditions: P450-Glo CYP1A2 enzyme, luciferin luminescence, 1 h; series mostly up to 53 µM; activity change, negative = inhibition: at the top concentration; also: potency is read from the fitted curve at half-maximal effect
How it was run: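 P450-Glo CYP1A2, 1536-well qHTS: enzyme/proluciferin substrate + cpd (DMSO), 10 min RT; NADPH regen, 1 h RT; detection reagent, 20 min; luminescence, RLU.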
% is scaled to controls: 0 for no effect and ±100 for the full control effect.
Also: nearly all actives have a fitted effect of over 50% in size.

Chain of Cytochrome P450 1A2 (Homo sapiens) (P05177 whole entry, looked up): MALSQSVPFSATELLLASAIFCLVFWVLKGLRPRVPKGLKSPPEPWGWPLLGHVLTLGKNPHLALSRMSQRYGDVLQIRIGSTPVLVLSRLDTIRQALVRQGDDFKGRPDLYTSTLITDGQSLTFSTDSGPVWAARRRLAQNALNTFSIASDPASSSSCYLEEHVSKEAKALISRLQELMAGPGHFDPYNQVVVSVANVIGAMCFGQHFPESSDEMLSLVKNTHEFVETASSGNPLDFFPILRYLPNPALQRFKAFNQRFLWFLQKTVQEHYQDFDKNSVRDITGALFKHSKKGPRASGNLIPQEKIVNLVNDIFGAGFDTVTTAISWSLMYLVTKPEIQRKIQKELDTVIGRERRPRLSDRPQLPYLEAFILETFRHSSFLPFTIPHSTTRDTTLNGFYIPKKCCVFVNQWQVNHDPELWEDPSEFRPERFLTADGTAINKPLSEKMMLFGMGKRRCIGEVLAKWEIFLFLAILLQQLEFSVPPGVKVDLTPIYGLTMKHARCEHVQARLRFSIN

| SMILES | activity change, negative = inhibition | Potency |
| --- | --- | --- |
| CC(COC(C)(C)C)OCCCO (centres undefined) | -15.5% [at 115 µM] |  |
| CC(=C(CCOC(=O)C(C)C)SSC(CCOC(=O)C(C)C)=C(C)N(C=O)Cc1cnc(C)nc1N)N(C=O)Cc1cnc(C)nc1N | 6.77% |  |
| CCCC(=O)C(C)=O | -17.4% [at 115 µM] |  |
| CC(C)CCCCOC(=O)c1ccccc1C(=O)OCCCCC(C)C |  | 17.9 µM (active) |
| CCOC(=O)c1ncn2c1CN(C)C(=O)c1cc(F)ccc1-2 | 2.46% |  |
| O=C(OCC(COC(=O)c1cccnc1)(COC(=O)c1cccnc1)COC(=O)c1cccnc1)c1cccnc1 | 0.0466% |  |
| CN=C(NC#N)Nc1ccc(C2=NNC(=O)CC2C)cc1 (centres undefined) | 10.1% |  |
| COc1ccc2c(c1)C(=O)N(CCc1ccc(S(=O)(=O)NC(=O)NC3CCCCC3)cc1)C(=O)C2(C)C | 17.4% |  |
| CC(C)N(c1ccccc1)C(C)C | -27.7% [at 115 µM] |  |
| CC(C)NCC(O)COc1ccc(COCCOC(C)C)cc1 (centres undefined) | 15.4% |  |
| CCCN1C[C@H](CSC)C[C@@H]2c3cccc4[nH]cc(c34)C[C@H]21 | -19.3% |  |
| CC(C)CC(C)CC(C)CC(C)COC(=O)c1ccccc1C(=O)OCC(C)CC(C)CC(C)CC(C)C (centres undefined) |  | 65.9 µM (active) |
| Nc1nnc(-c2cccc(Cl)c2Cl)c(N)n1 | -1.03% |  |
| CNC(=O)[C@H]1O[C@@H](n2cnc3c(NCc4cc(Cl)ccc4OCc4cc(C)no4)ncnc32)[C@H](O)[C@@H]1N | -15.1% [at 115 µM] |  |
| CCC(CC)CO | -9.82% [at 115 µM] |  |
| CN(C)c1ccc(C=O)cc1 |  | 35.6 µM (active) |
| CCn1ccc(NS(=O)(=O)c2ccc(N)cc2)nc1=O | 9.21% |  |

target: Voltage-gated inwardly rectifying potassium channel KCNH2 (Homo sapiens) (UniProt Q12809); test: Human Ether-a-go-go-Related Gene (hERG) channel small molecule antagonists: fluorescence cell-based qHTS assay (AID 1671200); conditions: hERG-U2OS cells, FluxOR thallium flux fluorescence; series mostly up to 76.8 µM; activity change, negative = inhibition: at the top concentration;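 also: hERG-expressing U2OS cells given a thallium stimulus after FluxOR II dye loading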
How it was run: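 First, 1000 cells per well are seeded and cultured overnight at 37 C. Next, FluxOR II dye is loaded for 1 h at room temperature, protected from light. After 10 more minutes, stimulus is added and fluorescence is read.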

Chain of Voltage-gated inwardly rectifying potassium channel KCNH2 (Homo sapiens) (Q12809 whole entry, looked up): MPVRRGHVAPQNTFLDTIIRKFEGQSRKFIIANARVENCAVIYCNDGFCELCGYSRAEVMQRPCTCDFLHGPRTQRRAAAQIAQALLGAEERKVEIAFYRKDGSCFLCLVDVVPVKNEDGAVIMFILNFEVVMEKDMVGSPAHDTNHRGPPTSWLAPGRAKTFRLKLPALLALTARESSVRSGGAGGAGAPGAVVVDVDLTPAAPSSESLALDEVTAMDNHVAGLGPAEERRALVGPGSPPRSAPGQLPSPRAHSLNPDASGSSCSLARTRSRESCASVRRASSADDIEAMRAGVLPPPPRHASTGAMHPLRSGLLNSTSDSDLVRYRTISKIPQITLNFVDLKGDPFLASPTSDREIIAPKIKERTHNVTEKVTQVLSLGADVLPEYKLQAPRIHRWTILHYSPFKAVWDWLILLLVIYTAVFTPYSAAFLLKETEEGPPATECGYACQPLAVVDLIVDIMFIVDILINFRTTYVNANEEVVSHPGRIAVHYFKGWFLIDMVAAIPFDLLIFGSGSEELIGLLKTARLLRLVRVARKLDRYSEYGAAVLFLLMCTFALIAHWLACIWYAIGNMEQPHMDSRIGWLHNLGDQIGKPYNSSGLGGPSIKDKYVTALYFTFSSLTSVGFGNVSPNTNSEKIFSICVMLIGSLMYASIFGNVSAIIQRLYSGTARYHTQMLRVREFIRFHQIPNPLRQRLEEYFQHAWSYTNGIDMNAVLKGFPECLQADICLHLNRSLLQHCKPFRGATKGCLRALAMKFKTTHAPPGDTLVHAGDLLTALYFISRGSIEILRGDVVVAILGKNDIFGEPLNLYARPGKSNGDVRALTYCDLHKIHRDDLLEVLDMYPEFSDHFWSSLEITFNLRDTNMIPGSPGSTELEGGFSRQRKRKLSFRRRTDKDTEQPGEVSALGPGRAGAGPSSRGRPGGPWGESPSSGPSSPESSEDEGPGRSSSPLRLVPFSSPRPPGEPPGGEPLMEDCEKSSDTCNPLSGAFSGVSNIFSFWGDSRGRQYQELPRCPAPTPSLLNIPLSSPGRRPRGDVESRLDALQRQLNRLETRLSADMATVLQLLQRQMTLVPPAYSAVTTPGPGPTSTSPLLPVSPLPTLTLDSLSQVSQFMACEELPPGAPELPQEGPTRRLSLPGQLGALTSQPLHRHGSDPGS

| SMILES | activity change, negative = inhibition |
| --- | --- |
| CC(N)C(=O)OC(C)(C)Cc1ccc(Cl)cc1 (centres undefined) | -22% [at 35.3 µM] |
| COc1ccc2nc(SCc3ncc(C)c(OC)c3C)[nH]c2c1 | -3.74% [at 35.3 µM] |
| COc1ccc2c(c1OC)C(=O)O[C@@H]2[C@H]1c2c(cc3c(c2OC)OCO3)CCN1C | -11.4% [at 35.3 µM] |
| CC(=O)CCCCn1c(=O)c2c(ncn2C)n(C)c1=O | 1.89% [at 35.3 µM] |
| CC1(CO)CN(c2ccccc2)NC1=O (centres undefined) | 10.3% |
| CO[C@@H]1[C@@H](OC(N)=O)[C@@H](O)[C@H](Oc2ccc3c(O)c(NC(=O)c4ccc(O)c(CC=C(C)C)c4)c(=O)oc3c2C)OC1(C)C | -0.0643% [at 35.3 µM] |
| CCCCCCCCSCC | 0.531% |
| Cc1cc2cc3c(C)cc(=O)oc3c(C)c2o1 | -2.26% [at 35.3 µM] |
| COC(=O)CCc1ccc(OCC(O)CNC(C)C)cc1 (centres undefined) | -4.22% [at 35.3 µM] |
| CC(=O)Nc1ccc(S(=O)(=O)Cl)cc1 | -1.32% |
| CC(C)=O | 0.0144% |
| O=C(CCN1CCN(CCO)CC1)N1c2ccccc2Sc2ccc(C(F)(F)F)cc21 | -13.6% [at 35.3 µM] |
| Cc1[nH]cnc1-c1ccc(Cl)cc1 | 5.47% [at 35.3 µM] |
| Cc1cccc2nccnc12 | 7.15% |
| CC(=O)NCc1c(I)c(NC(C)=O)c(I)c(C(=O)O)c1I | 1.26% [at 35.3 µM] |
| CC(COC(C)(C)C)OCCCO (centres undefined) | 1.16% |
| CC(=C(CCOC(=O)C(C)C)SSC(CCOC(=O)C(C)C)=C(C)N(C=O)Cc1cnc(C)nc1N)N(C=O)Cc1cnc(C)nc1N | -25% [at 35.3 µM] |
| CCCC(=O)C(C)=O | 12.2% |
| CCOC(=O)c1ncn2c1CN(C)C(=O)c1cc(F)ccc1-2 | 4.8% [at 35.3 µM] |
| O=C(OCC(COC(=O)c1cccnc1)(COC(=O)c1cccnc1)COC(=O)c1cccnc1)c1cccnc1 | -13.7% [at 35.3 µM] |
| CN=C(NC#N)Nc1ccc(C2=NNC(=O)CC2C)cc1 (centres undefined) | -0.999% [at 35.3 µM] |
| CC(C)N(c1ccccc1)C(C)C | 1.23% |
| CC(C)NCC(O)COc1ccc(COCCOC(C)C)cc1 (centres undefined) | 0.196% [at 35.3 µM] |
| Nc1nnc(-c2cccc(Cl)c2Cl)c(N)n1 | 2.17% [at 35.3 µM] |
| CNC(=O)[C@H]1O[C@@H](n2cnc3c(NCc4cc(Cl)ccc4OCc4cc(C)no4)ncnc32)[C@H](O)[C@@H]1N | -0.353% |
| CCC(CC)CO | -0.867% |
| CN(C)c1ccc(C=O)cc1 | 1.83% |
| CCn1ccc(NS(=O)(=O)c2ccc(N)cc2)nc1=O | 1.35% [at 35.3 µM] |

target: Cytochrome P450 3A4 (Homo sapiens) (UniProt P08684); test: Cytochrome P450 Family 3 Subfamily A Member 4 (CYP3A4) small molecule antagonists: luciferase reporter qHTS assay (AID 1671201); conditions: P450-Glo CYP3A4 enzyme, luciferin luminescence, 1 h; series mostly up to 115 µM; activity change, negative = inhibition: at the top concentration; also: potency is read from the fitted curve at half-maximal effect
How it was run: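 Enzyme and proluciferin substrate are mixed with test chemicals for 10 min, then NADPH regeneration system drives turnover for 1 h at room temperature. A detection reagent halts the reaction; luminescence after 20 min gives relative activity.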

Chain of Cytochrome P450 3A4 (Homo sapiens) (P08684 whole entry, looked up): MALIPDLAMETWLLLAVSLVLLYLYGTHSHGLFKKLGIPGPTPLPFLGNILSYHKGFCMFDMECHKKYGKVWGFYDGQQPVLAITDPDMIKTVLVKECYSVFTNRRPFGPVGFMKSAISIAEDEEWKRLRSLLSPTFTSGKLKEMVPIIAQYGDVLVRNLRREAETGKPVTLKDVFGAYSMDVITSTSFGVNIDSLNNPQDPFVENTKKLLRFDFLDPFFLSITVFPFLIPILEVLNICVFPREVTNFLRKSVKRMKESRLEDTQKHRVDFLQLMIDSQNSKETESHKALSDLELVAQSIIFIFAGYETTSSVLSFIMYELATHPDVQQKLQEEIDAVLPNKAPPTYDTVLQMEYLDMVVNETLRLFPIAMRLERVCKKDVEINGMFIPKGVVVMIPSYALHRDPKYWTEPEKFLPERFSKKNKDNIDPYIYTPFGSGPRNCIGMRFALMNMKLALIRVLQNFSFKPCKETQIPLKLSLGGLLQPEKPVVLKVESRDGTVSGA

| SMILES | activity change, negative = inhibition | Potency |
| --- | --- | --- |
| CC(=O)CCCCn1c(=O)c2c(ncn2C)n(C)c1=O | 0.492% [at 52.9 µM] |  |
| CC1(CO)CN(c2ccccc2)NC1=O (centres undefined) |  | 31.7 µM (active) |
| CO[C@@H]1[C@@H](OC(N)=O)[C@@H](O)[C@H](Oc2ccc3c(O)c(NC(=O)c4ccc(O)c(CC=C(C)C)c4)c(=O)oc3c2C)OC1(C)C | 2.54% [at 52.9 µM] |  |
| CCCCCCCCSCC | 3.7% |  |
| COC(=O)CCc1ccc(OCC(O)CNC(C)C)cc1 (centres undefined) | 8.76% [at 52.9 µM] |  |
| CC(=O)Nc1ccc(S(=O)(=O)Cl)cc1 | 4.31% |  |
| CC(=O)NCc1c(I)c(NC(C)=O)c(I)c(C(=O)O)c1I | 52.3% [at 52.9 µM] |  |
| CC(COC(C)(C)C)OCCCO (centres undefined) | 9.27% |  |
| CCOC(=O)c1ncn2c1CN(C)C(=O)c1cc(F)ccc1-2 | 7.84% [at 52.9 µM] |  |
| CN=C(NC#N)Nc1ccc(C2=NNC(=O)CC2C)cc1 (centres undefined) | 0.678% [at 52.9 µM] |  |
| CC(C)N(c1ccccc1)C(C)C | 8.5% |  |
| CCC(CC)CO | 0.847% |  |
| CN(C)c1ccc(C=O)cc1 | 8.03% |  |
| CCn1ccc(NS(=O)(=O)c2ccc(N)cc2)nc1=O | 1.85% [at 52.9 µM] |  |
